# In PubChem BioAssay (NCI):
# About 79,000 compounds went through this panel and 15% of them were active in at least one assay; those are over-represented in the sample as a whole. Unmarked numbers belong to inactive results. The source made the active and inactive calls. Rule as the data show it: active = growth inhibition above about 70%; inactive = the rest.
# Tests used:
# [1] = NCI Yeast Anticancer Drug Screen. Data for the rad50 strain (AID 155);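 also: 0% = growth of vehicle-only cultures of the same strain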; settings: S. cerevisiae rad50 strain growth inhibition, hits give high values
# Method in brief: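 Growth of the mutant yeast was measured after compound exposure and referenced to vehicle-treated cultures.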
# [2] = NCI Yeast Anticancer Drug Screen. Data for the mec2-1 strain (AID 157); settings: S. cerevisiae mec2-1 strain, hits give high values
# Method in brief: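 Test agents were screened against the mec2-1 yeast strain, with defined DNA repair or cell cycle alteration. Growth was scored as inhibition against vehicle-only controls.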
# [3] = NCI Yeast Anticancer Drug Screen. Data for the sgs1 mgt1 strain (AID 161);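 also: 0% = growth of cultures given vehicle only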; settings: S. cerevisiae sgs1 mgt1 strain, hits give high values
# Method in brief: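 Test agents were incubated with a DNA-repair-mutant yeast strain. Growth was then read and compared against vehicle-treated controls.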
# [4] = NCI Yeast Anticancer Drug Screen. Data for the cln2 rad14 strain (AID 165);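 also: 0% = growth equal to vehicle treated cultures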; settings: S. cerevisiae cln2 rad14 strain, hits give high values
# Method in brief: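 Growth of compound-exposed yeast (cln2 rad14 genotype) measured and expressed as inhibition relative to vehicle.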
# [5] = NCI Yeast Anticancer Drug Screen. Data for the bub3 strain (AID 167); settings: S. cerevisiae bub3 mutant strain, hits give high values
# Method in brief: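 Whole-cell yeast assay. The mutant strain was incubated with compounds, and growth inhibition was determined by comparison with vehicle-treated cells.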
# [6] = NCI Yeast Anticancer Drug Screen. Data for the mlh1 rad18 strain (AID 175); settings: S. cerevisiae mlh1 rad18 strain growth inhibition, hits give high values
# Method in brief: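 In this whole-cell yeast screen, a strain with altered DNA damage repair is challenged with compound, and its growth is measured against matched vehicle-treated controls.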
# [7] = at 5.0 µM (retest, dose inferred, filed as 0.5)
# [8] = at 50.0 µM (retest, dose inferred, filed as 5.0)
SMILES,"growth inhibition [1, 7]","growth inhibition [1, 8]",growth inhibition ([1]; at 50.0 µM),"growth inhibition [2, 7]","growth inhibition [2, 8]",growth inhibition ([2]; at 50.0 µM),"growth inhibition [3, 7]","growth inhibition [3, 8]",growth inhibition ([3]; at 50.0 µM),"growth inhibition [4, 7]","growth inhibition [4, 8]",growth inhibition ([4]; at 50.0 µM),"growth inhibition [5, 7]","growth inhibition [5, 8]",growth inhibition ([5]; at 50.0 µM),"growth inhibition [6, 7]","growth inhibition [6, 8]",growth inhibition ([6]; at 50.0 µM)
c1ccc(CC[n+]2csc3ccccc32)cc1,-2%,73% (active),57%,0%,84% (active),50.5%,-2%,81% (active),36.3%,-8%,35%,31.8%,0%,90% (active),63.8%,-2%,83% (active),54.6%
Cn1c(=S)c2[nH]c(SCc3ccncc3)nc2n(C)c1=O,-2%,7%,47.2%,0%,-1%,59%,-2%,53%,64%,-3%,-12%,17.8%,-9%,2%,56.4%,-19%,-6%,78.1% (active)
CCCC(C(=O)OCCNC1CCCCC1)c1ccccc1 (stereo not given),2%,18%,71.3% (active),-13%,14%,11.9%,0%,37%,63.3%,-38%,47%,35.1%,-4%,69%,28.5%,2%,18%,55.2%
Cc1ccc(C2(C)CC/C(=N/O)c3cc(C)c(C)cc32)cc1C (stereo not given),72% (active),89% (active),90.5% (active),61%,88% (active),90.8% (active),66%,90% (active),88.7% (active),63%,91% (active),91.2% (active),80% (active),92% (active),87.9% (active),83% (active),92% (active),90.5% (active)
Cc1ncc(CO)c(C=NCCCCCCN=Cc2c(CO)cnc(C)c2[O-])c1[O-].[Cu+2],-2%,-1%,3.9%,-3%,1%,-20.4%,-4%,-5%,-5.85%,-5%,-1%,81.2% (active),-3%,-1%,25.9%,-2%,0%,25.4%
c1ccc(OCCCOc2ccccc2)cc1,4%,2%,-4.15%,-1%,-4%,10.8%,4%,3%,13%,3%,-9%,-5.75%,7%,25%,10.3%,2%,-1%,61.9%
COc1cc(Br)c(CC(NC=O)c2ccc3c(c2)OCO3)cc1OC (stereo not given),-4%,81% (active),62.5%,-3%,74% (active),66.3%,-5%,95% (active),36.5%,4%,95% (active),57.4%,3%,98% (active),96.3% (active),-1%,81% (active),56.5%
Cc1cc(C)nc(/C=C/c2ccccc2)c1,-1%,-10%,98.5% (active),1%,7%,96.6% (active),-9%,22%,98.6% (active),-1%,16%,94.1% (active),18%,29%,97.1% (active),10%,18%,97.8% (active)
COc1cc(C(c2cc3c(cc2O)OCO3)N2CCN(C(c3cc(OC)c(O)c(OC)c3)c3cc4c(cc3O)OCO4)CC2)cc(OC)c1O (stereo not given),-3%,7%,26.3%,1%,16%,41%,-2%,15%,43.6%,0%,-12%,-36.5%,1%,10%,33.8%,0%,7%,51.2%
CCOC(=O)C1=C(Nc2ccc(Cl)c(Cl)c2)OC/C1=N\NS(=O)(=O)c1ccc(C)cc1,24%,24%,17.6%,15%,15%,51.9%,22%,22%,80.3% (active),5%,5%,51.6%,15%,15%,63%,27%,27%,64.2%
Oc1ccc2c(c1)Cc1ccccc1-2,1%,70% (active),93.2% (active),0%,28%,87.1% (active),1%,28%,53%,-8%,70% (active),88.3% (active),-2%,82% (active),98.2% (active),-1%,72% (active),93.1% (active)
CC(C)(C)CCCC(C(=O)O)c1ccccc1 (stereo not given),0%,50%,82.6% (active),-10%,54%,75.8% (active),-2%,31%,63%,-10%,60%,76.8% (active),-7%,57%,55.1%,-7%,49%,85.1% (active)
O=[N+]([O-])c1cccc(S(=O)(=O)Nc2cccc3ccccc23)c1,4%,97% (active),99% (active),1%,98% (active),99.2% (active),2%,97% (active),99.2% (active),4%,98% (active),99.2% (active),1%,97% (active),99.2% (active),-3%,97% (active),98.7% (active)
CCCC(=O)Nc1cc([N+](=O)[O-])ccc1O,-129%,97% (active),99.3% (active),-38%,98% (active),90% (active),-51%,88% (active),63.2%,-57%,84% (active),96.7% (active),-57%,97% (active),95.2% (active),-127%,93% (active),98% (active)
C=Cc1cc(O)cc2c1-c1ccc(O)c(C)c1CC2,10%,99% (active),99.7% (active),-22%,100% (active),99.8% (active),-1%,99% (active),99.8% (active),-3%,99% (active),99.6% (active),10%,99% (active),99.5% (active),-5%,99% (active),99.7% (active)
CC(=O)OC(OC(C)=O)c1ccc([N+](=O)[O-])o1,-7%,-39%,99.4% (active),-23%,-22%,99% (active),-5%,-10%,99.3% (active),-3%,-23%,99.2% (active),-20%,-87%,99.5% (active),5%,4%,99% (active)
CN(CCC(=O)/C(=C\c1ccc(Cl)cc1)c1ccccc1)Cc1ccccc1,98% (active),98% (active),62.9%,100% (active),99% (active),99% (active),99% (active),99% (active),98.2% (active),98% (active),98% (active),98.5% (active),97% (active),99% (active),97.6% (active),99% (active),99% (active),98.5% (active)
O=C(NC(Cc1ccc(I)cc1)C(=O)O)c1cccc(Br)c1 (stereo not given),24%,39%,-14.4%,13%,6%,-35%,23%,37%,-20.5%,17%,34%,-8.15%,21%,29%,-28.9%,23%,32%,-15.9%
COc1cc(CC(=O)O)c(Cc2ccc3c(c2)Cc2ccccc2-3)cc1OC,-7%,94% (active),49%,4%,77% (active),53.5%,-1%,92% (active),52.1%,6%,91% (active),88.7% (active),-7%,95% (active),94.5% (active),2%,88% (active),47.6%
OCCCC(Sc1ccccc1)c1ccccc1 (stereo not given),-1%,25%,46.4%,-18%,13%,78.5% (active),-15%,23%,67.2%,-1%,-1%,40.2%,-4%,3%,-0.25%,28%,23%,52.2%
